Source: PubChem (several laboratories)
A1 inh – inhibitors of the anti-apoptotic protein A1, read as caspase activation | actives 0.066% (n = 330,000) | MEF A1-2A-BIM cells, Caspase-Glo 3/7 luminescence, 3 h; percent of clofoctol response, vehicle zero | AID 2462 | caspase activation, % (concentration not given with the values);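 active means over half of replicate activation scores above 10%, or exactly half above 10 with the replicate mean above 10; inconclusive means replicate mean below 10 yet half the replicates above 10; inactive means over half of replicates below 10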
MIN6 prolif – inducers of beta-cell replication in MIN6 cells. actives 0.29% (n = 330,000). AID 2380. MIN6 cells proliferation, ATPlite luminescence, 48 h; cells starved in 0.2% serum; 100% = growth in 10% serum. proliferation, % at 10 µM;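 active means compounds whose signal lies at least 3.5 SD above the mean of all wells on their plate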;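 further: 0% = DMSO-treated cells in low-serum medium and 100% = 10% serum control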
APOBEC3A inh – human APOBEC3A DNA deaminase inhibition | actives 0.41% (n = 330,000) | inhibition, % at 20 µM | P31941 | recombinant A3A, FAM/TAMRA ssDNA deamination fluorescence;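 active means at least 40% inhibition at 20 µM here, with at most 30% in a related deaminase screen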;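 further: plate controls were A3A with DMSO for no effect and wells lacking A3A enzyme for full effect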
APOBEC3G inh – APOBEC3G (human) deaminase inhibition; Q9HC16; recombinant A3G, ssDNA deamination FAM/TAMRA fluorescence; inhibition, % at 20 µM; actives 0.28% (n = 330,000);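 active means inhibition of at least 40% at 20 µM, with no more than 30% in the related APOBEC3A deaminase screen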;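 further: plate controls were DMSO wells with A3G for no effect and wells lacking A3G enzyme for full effect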
Target sequence (Q9HC16 whole entry, looked up): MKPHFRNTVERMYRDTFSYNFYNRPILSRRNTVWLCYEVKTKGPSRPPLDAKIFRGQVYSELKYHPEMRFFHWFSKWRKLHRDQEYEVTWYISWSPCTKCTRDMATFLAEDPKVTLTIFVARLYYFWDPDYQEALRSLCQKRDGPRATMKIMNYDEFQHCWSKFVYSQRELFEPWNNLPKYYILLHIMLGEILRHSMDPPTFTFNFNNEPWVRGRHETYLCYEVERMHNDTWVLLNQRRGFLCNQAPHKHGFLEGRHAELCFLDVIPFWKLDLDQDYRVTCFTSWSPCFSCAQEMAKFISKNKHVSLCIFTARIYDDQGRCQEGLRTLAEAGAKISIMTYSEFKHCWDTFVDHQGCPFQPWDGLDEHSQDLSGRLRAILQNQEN
APOBEC3G confirm – confirmation of human APOBEC3G DNA deaminase inhibitors | shares compounds with APOBEC3G inh | recombinant A3G ssDNA deaminase, UDG/FAM-TAMRA fluorescence | inhibition, % at 20 µM | actives 72% (n = 890) | AID 493152;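 active means inhibition reaching a set limit in any replicate at 20 µM, the limit being 80% of the first screen's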
UDG ctr A3G – inhibits E. coli UDG, flagging false APOBEC3G inhibitors; shares compounds with APOBEC3G inh; UDG counterscreen, FAM/TAMRA oligo fluorescence; inhibition, % at 20 µM; 710 tested, under 10 active; AID 504715;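 active means compounds giving 40% or more inhibition at 20 µM in any one of the three replicates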;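 further: plate controls were DMSO wells with UDG and oligo for no effect and DMSO wells lacking both for full effect; inhibitors lower the FAM signal released by uracil excision and alkaline cleavage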
Target sequence (P12295 whole entry, looked up): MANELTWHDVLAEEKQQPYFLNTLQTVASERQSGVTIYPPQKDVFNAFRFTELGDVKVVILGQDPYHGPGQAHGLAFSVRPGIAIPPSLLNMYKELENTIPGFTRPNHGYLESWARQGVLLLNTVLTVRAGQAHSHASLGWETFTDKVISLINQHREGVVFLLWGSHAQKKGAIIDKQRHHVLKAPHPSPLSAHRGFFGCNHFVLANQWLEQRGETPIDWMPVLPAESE
An asterisk follows results filed as active; ? = inconclusive; · = no result given. Most compounds without a hit are left out; they make up all but 1.1% or so of the library.

SMILES | A1 inh | MIN6 prolif | APOBEC3A inh | APOBEC3G inh | APOBEC3G confirm | UDG ctr A3G
COc1ccc(S(=O)(=O)NCC2CCCN(C(=O)CSC)C2)cc1 (stereo not drawn) | 0.3 | -1.4 | -1.7 | -4.4 | · | ·
COc1ccc(C(=O)NCCNc2nc3cc(C)c(C)cc3cc2C)cc1 | 0.2 | -4.4 | 7.4 | -0.6 | · | ·
Cc1nc2scc(C)n2c(=O)c1S(=O)(=O)Nc1ccc(OC(F)(F)F)cc1 | -1.2 | -2.0 | -0.7 | -6.4 | · | ·
Cc1cc(-c2csc(N)n2)c(C)n1CCC(C)C | 0.3 | -5.2 | 6.5 | 40.3* | 12.7 | ·
Cc1cc(CN2CCN(CC(=O)Nc3cc(Cl)ccc3-n3cncn3)CC2)no1 | · | -2.5 | -1.1 | -12.2 | · | ·
O=S(=O)(Nc1ccccc1F)c1cccc(NC(=S)NCCN2CCOCC2)c1 | -2.0 | -6.1 | -2.2 | 71.0* | 80.4* | -5.2
Cc1cc(NC(=O)c2cnn3c(C(F)F)cc(-c4ccccc4)nc23)no1 | -0.4 | -0.1 | 1.0 | -0.4 | · | ·
Cc1ccnc(N2CCC(C(=O)NCc3ccc4c(c3)OCO4)CC2)n1 | -1.2 | -3.6 | -0.5 | -0.9 | · | ·
CC(C)Cn1c(-c2ccccc2F)n[nH]c1=S | -0.1 | -2.0 | -4.6 | 41.1* | 82.0* | 0.3
Cc1ccc(NC(=O)CN2CCCC2c2cccn2C)cc1C (stereo not drawn) | 0.3 | -1.6 | -1.0 | 20.7 | · | ·
CC(=O)N1CCOc2ccc(S(=O)(=O)NCCc3cccc(C)c3)cc21 | -0.3 | 4.8 | -2.6 | -7.1 | · | ·
Cc1noc(C)c1S(=O)(=O)N1CCCC(C(=O)NCc2ccccn2)C1 (stereo not drawn) | -0.4 | 0.0 | 2.9 | 49.0* | 1.0 | ·
Cn1c(=O)n(C)c2cc(S(=O)(=O)Nc3ccccc3C(=O)O)ccc21 | 0.7 | 2.0 | 3.7 | 56.2* | 2.5 | ·
CC(C)c1cccc(-c2ccc3c(c2)S(=O)(=O)c2cccc(C(=O)NCc4ccccc4)c2C3=O)c1 | 2.4 | -5.1 | -0.5 | -6.7 | · | ·
Cc1ccc(N2C(=O)[C@@H]3C(c4cccnc4)=NO[C@@H]3C2=O)cc1 | 0.4 | -1.5 | -1.4 | 56.6* | 0.9 | -3.1
CCCCCCCCCn1ccc(=N)cc1 | -1.3 | -3.3 | -2.1 | -4.7 | · | ·
Cc1nn(C(=O)N2CCOCC2)c(C)c1C | 0.3 | -0.8 | 2.8 | 61.9* | 2.6 | ·
COc1ccc([C@H]2CC(=O)C=C(c3ccc(C)c(F)c3)C2)cc1 | -0.6 | -0.7 | -1.7 | -5.7 | · | ·
CC1CC(C)CN(C2CCCCC2NS(=O)(=O)c2ccc(Cl)cc2)C1 (stereo not drawn) | 0.3 | -2.9 | -2.4 | -7.8 | · | ·
Cc1ccc(/C=N/n2c(-c3ccco3)n[nH]c2=S)s1 | 0.0 | -2.3 | -6.0 | 40.7* | 74.8* | 0.8
N#Cc1cc(-c2ccccc2)[nH]c1-c1nccc2ccccc12 | -0.1 | -7.2 | 2.2 | 41.4* | 1.1 | ·
CCOC(=O)/C=C/C(=O)Nc1cccc([N+](=O)[O-])c1 | -0.2 | -7.1 | 4.5 | 40.1* | 64.2* | 4.3
CCOC(=O)c1c(C)[nH]c(C)c1C(=O)COC(=O)/C=C/c1cccc(Cl)c1 | 2.0 | -2.2 | -0.2 | 1.9 | · | ·
COC(=O)C1=C(C)N(Cc2ccccc2)C(=S)N[C@H]1c1ccc(Br)cc1 | -0.2 | -5.6 | 1.6 | -6.2 | · | ·
Cc1cc(C(=O)O)ccc1-n1c(C)cc(C=C2C(=O)c3ccccc3C2=O)c1C | 0.2 | -1.2 | 7.7 | 51.1* | 11.0 | ·
SMILES | A1 inh | MIN6 prolif | APOBEC3A inh | APOBEC3G inh | APOBEC3G confirm | UDG ctr A3G
O=S1(=O)CCOCCCN1Cc1ccc(Cl)cc1 | 0.6 | -0.9 | -4.8 | -10.1 | · | ·
CCCCn1nnc(NC(=S)NC(=O)c2ccc(OCC)c([N+](=O)[O-])c2)n1 | -0.6 | -1.7 | -2.8 | -2.2 | · | ·
c1coc(CSSCc2ccco2)c1 | 2.0 | -4.5 | 3.1 | -6.6 | · | ·
COc1ccccc1CCNC(=O)c1cccc(S(=O)(=O)NCc2ccccc2)c1 | -0.3 | 4.1 | 0.1 | -5.8 | · | ·
COc1ccc(N(CC(=O)NCc2cccs2)S(=O)(=O)c2ccc(F)cc2)cc1 | -0.3 | -0.5 | 3.7 | -1.1 | · | ·
N/C(=N\OC(=O)c1cccc(F)c1)c1cccc([N+](=O)[O-])c1 | -3.7 | -1.6 | -2.2 | -0.3 | · | ·
COc1ccc(OC)c(S(=O)(=O)N2CCC(c3nc4ccccc4[nH]3)CC2)c1 | 0.7 | 1.0 | 0.6 | -4.3 | · | ·
COC(=O)c1ccc(/C=N/Nc2nc(-c3ccc(C)cc3)cs2)cc1 | 0.3 | 0.0 | 0.7 | 44.6* | -4.1 | ·
Cc1ccc(NNS(=O)(=O)c2ccc(C)cc2)cc1 | 0.4 | 1.9 | -1.9 | 68.7* | 65.3* | -2.8
Cc1cc(-c2n[nH]c(=S)n2/N=C/c2ccc(C)s2)n[nH]1 | 0.3 | -0.9 | 5.2 | 54.9* | 72.2* | -3.2
CCn1c(CSCc2ccccc2)n[nH]c1=S | -0.1 | 1.2 | -3.5 | 40.5* | 84.9* | -1.2
CCC(C)(C)C1CCc2[nH]nc(C(=O)O)c2C1 (stereo not drawn) | 1.1 | -1.3 | -0.7 | -2.5 | · | ·
Nn1c(-c2cccc(Br)c2)n[nH]c1=S | 0.5 | -2.0 | -19.1 | 58.5* | 79.8* | -4.4
Cc1ccccc1-n1c(=O)n(Cc2ccccc2)c(=O)c2[nH]cnc21 | -0.1 | 4.9 | -3.4 | -6.6 | · | ·
O=C(/C=C/c1ccccc1)Nc1cccc(S(=O)(=O)Nc2ccccc2F)c1 | -1.3 | -2.7 | 5.9 | 71.0* | 60.0* | 3.1
C=C(C)C(=O)Nc1cccc(C2=NOC3(C2)C[C@@H](C(N)=O)N(C(=O)/C(C)=C/C)C3)c1 (stereo partly drawn) | -0.7 | -2.4 | 13.8 | 86.2* | 94.6* | ·
NC(=O)C1CCN(CC(=O)Nc2cccnc2Cl)CC1 | 0.0 | 4.6 | -2.7 | -15.0 | · | ·
O=c1c2c([N+](=O)[O-])cc([N+](=O)[O-])cc2sn1-c1ccc(Br)cc1 | -2.8 | -2.8 | 3.6 | 74.9* | 72.2* | ·
Cc1n[nH]c(=S)n1/N=C/c1ccc(-c2ccccc2[N+](=O)[O-])o1 | 0.6 | -1.5 | -5.0 | 45.3* | 67.9* | -6.0
O=C(COC(=O)C1CCN(c2ccc(C(F)(F)F)cn2)CC1)Nc1ncc(Cl)cc1Cl | -0.2 | -0.1 | -1.0 | -3.4 | · | ·
Cc1ccc(S(=O)(=O)C(C#N)c2nc3ccccc3nc2N2CCCC2)cc1 (stereo not drawn) | -0.2 | -3.6 | -4.2 | 45.1* | 6.5 | -3.5
Cc1cc(-c2nsc(=O)o2)c(S(C)(=O)=O)s1 | 0.5 | 1.9 | 3.0 | 65.8* | 69.2* | ·
O=C(Cc1ccc(Cl)cc1Cl)Nc1cccc(S(=O)(=O)Nc2ccccc2F)c1 | -0.1 | -6.9 | 7.9 | 55.9* | 73.9* | -0.2
O=c1c2c([N+](=O)[O-])cc([N+](=O)[O-])cc2sn1Cc1ccccc1 | 0.2 | -5.3 | -0.4 | 70.4* | 76.3* | -0.6
